# Assay outcomes: PubChem BioAssay, National Center for Advancing Translational Sciences (NCATS)
# Hits are enriched below; roughly 5.3% of the tested compounds scored in any of these assays.
# 15-hLO-2 inh: inhibitors of human 15-lipoxygenase 2 (ALOX15B) | 110,000 tested, 0.56% active | purified 15hLO-2, xylenol orange hydroperoxide absorbance | Potency, µM (top dose mostly 57.1 µM), for inactives: at the top dose activity change, negative = inhibition, hits mostly inhibitors; further: potency means the concentration at half of the fitted maximal effect; nearly all actives have a fitted effect of over 60% in size
#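 Purified human 15hLO-2 (50 nM) preincubated 15 min with compound, then 45 uM arachidonic acid for 90 min at RT in 25 mM Hepes pH 7.5, 0.01% Triton X-100. Hydroperoxide detected by Fe-xylenol orange; 573/405 nm absorbance ratio.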
# HPGD block: blocks human HPGD enzyme activity | P15428 | purified HPGD, NADH fluorescence kinetic, PGE2 substrate | Potency, µM, inactives show at the highest dose activity change, negative = inhibition, most hits filed as inhibitors | 150,000 tested, 4.3% active | AID 894; active means well fitted inhibition curve with a large enough effect, not every such curve was filed as active; inconclusive means small, poorly fitted or top-dose-only effect, or another doubt; inactive means no such curve, though single readings can be large or run the other way; further: potency means the concentration at half of the fitted maximal effect
# Target sequence (P15428 whole entry, looked up): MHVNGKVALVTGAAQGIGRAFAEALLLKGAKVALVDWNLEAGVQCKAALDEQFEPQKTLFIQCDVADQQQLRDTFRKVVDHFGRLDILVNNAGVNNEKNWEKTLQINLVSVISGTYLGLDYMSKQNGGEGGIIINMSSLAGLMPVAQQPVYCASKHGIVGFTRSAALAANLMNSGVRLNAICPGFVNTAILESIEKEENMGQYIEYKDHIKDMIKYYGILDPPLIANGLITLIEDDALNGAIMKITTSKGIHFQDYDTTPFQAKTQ
#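 20 nM HPGD preincubated 15 min at room temperature with compound in 50 mM Tris-HCl pH 8, 0.01% Tween 20. Started with 1 mM NAD+ and 30 uM prostaglandin E2; NADH fluorescence (360/450 nm) read 5 times over 30-s intervals, last minus first.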
# PNC assembly inh: blocks assembly of the perinucleolar compartment; PC3M PTB-GFP, PNC prevalence imaging, 16 h; hits give low values; activity change (PNC), negative = inhibition, % at 10 µM; 140,000 tested, 3.1% active; AID 2417;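 active means readout at or below -70, meaning at least 70% loss of cells showing the perinucleolar compartment, a nuclear body marking cancer cells; inconclusive means readout between -30 and a set limit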;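 further: plate controls were DMSO wells for no effect and camptothecin positive control wells for full effect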
#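 Compounds are pinned in duplicate onto adhered PC3M cells stably expressing GFP-tagged PTB and incubated 16 h at 37 C. Cells are then fixed, nuclei stained with Hoechst, and PNC-positive cells counted.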
# ALOX12 inhib: blocks human 12-lipoxygenase activity; purified 12-hLO, xylenol orange hydroperoxide absorbance; Potency, µM (doses to about 57.1 µM), for inactives: at the top dose activity change, negative = inhibition, hits mostly inhibitors; 150,000 tested, 0.12% active; AID 1452; further: potency means the concentration at half of the fitted maximal effect; nearly all actives have a fitted effect of over 55% in size
#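 Hydroperoxide output read as Fe(III)-xylenol orange absorbance, 573-to-405 nm ratio, after 30 min reaction with 40 uM arachidonic acid. Enzyme: 150 nM purified human 12hLO, 15 min compound preincubation; 25 mM Hepes pH 7.0, room temperature.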
# IMPase cell inh: membrane-permeable compound that blocks inositol monophosphatase; P97697; CHO-M1 cells, IP1 accumulation, HTRF TR-FRET ratio; inhibition (IP1 accumulation), % at 46.1 µM; 120,000 tested, under 10 active; AID 901; active means well fitted curve in the direction sought with a large enough effect in the signal ratio, not every such curve was filed as active; inconclusive means small, poorly fitted or top-dose-only effect, or a change in a side signal; inactive means no such curve, though single readings can be large or run the other way; the % refers to the signal ratio;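 further: cells stimulated with carbachol in lithium chloride buffer; plate controls were DMSO basal wells for no effect and reference inhibitor wells for full effect; higher means more IMPase inhibition seen as more IP1 and lower FRET ratio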
# Target sequence (P97697 whole entry, looked up): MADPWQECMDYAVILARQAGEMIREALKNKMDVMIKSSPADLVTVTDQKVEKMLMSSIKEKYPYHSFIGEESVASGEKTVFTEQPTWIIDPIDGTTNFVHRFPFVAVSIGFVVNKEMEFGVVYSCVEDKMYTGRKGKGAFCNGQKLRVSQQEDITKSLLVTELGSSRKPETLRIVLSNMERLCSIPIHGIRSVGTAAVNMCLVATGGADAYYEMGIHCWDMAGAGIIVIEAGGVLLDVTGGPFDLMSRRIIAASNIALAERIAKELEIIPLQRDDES
#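 Measured: the HTRF emission ratio (665/620 nm) plus the 620 nm donor channel, each fitted to the Hill equation to give AC50. Cells were CHO-M1 given compounds up to 46 uM and a 30 min carbachol stimulation at 37C.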
# IMPase Li cell: IMPase inhibition in cells with lithium potentiation | CHO-M1 cells, IP1 TR-FRET (IP-One), carbachol + lithium | Potency, µM (top dose mostly 59.4 µM), for the others: top-dose activity, negative = IMPase inhibition, usual class: inhibitors | 210,000 tested, 0.35% active | AID 1457;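 further: IP1 builds up when IMPase is blocked and the TR-FRET signal falls; potency means the concentration at half of the fitted maximal effect; plate controls were basal vehicle for no effect and high inhibitor control for full effect; nearly all actives have a fitted effect of over 50% in size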
#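 Steps: plate 2000 CHO-M1 cells per well and culture 16–30 h; add compound and lithium; incubate 30 min, 37C; add d2-IP1 tracer and Eu cryptate anti-IP1 antibody in lysis buffer; read after 10 min at room temperature.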
# * = called active by the depositor; ? = inconclusive; nt = no result given; [ ] = another dose, or the depositor's remark. Unless noted, the call rests on the fitted dose curve; in most records, active means well fitted curve in the direction sought with a large enough effect; inconclusive means small, poorly fitted or top-dose-only effect, or another doubt; inactive means no such curve, though single readings can be large; an effect the other way counts as inactive or inconclusive. Unless noted, on the % scale 0 is the no-effect control and ±100 the full control effect.
SMILES,15-hLO-2 inh,HPGD block,PNC assembly inh,ALOX12 inhib,IMPase cell inh,IMPase Li cell
CCOc1ccccc1NC(=O)C(NCC1(N2CCCCC2)CCCCC1)c1ccccc1 (stereo not drawn),nt,nt,nt,nt,nt,8%
Cc1ccc2c(c1)C(c1ccc(F)cc1)N(C(=O)c1cc3ccccc3oc1=O)CC(=O)N2 (stereo not drawn),nt,-6%,-89*,-5%,nt,15%
N#Cc1c(-c2ccccc2)ccnc1Oc1ccccc1,-7%,-29%,-96*,2%,0,7%[38.3 µM]
CC(C)=C1C(=O)C(c2ccccc2)=C2CN3C(=O)N(CCc4ccccc4)C(=O)[C@]3(C)[C@H]21,-7%,-5%,nt,-7%,nt,6%
O=C(c1cc2ncc(CCCl)cn2n1)N1CCCCCC1,nt,1µM*,20,2%,nt,-9%
C=CCn1c(SCC)nc2sc3c(c2c1=O)CCc1ccccc1-3,-11%,-5%,-18,4%,5,3%[38.3 µM]
COc1ccccc1OC[C@H](O)COC(N)=O,-1%[25.6 µM],6%,nt,-2%[25.6 µM],-4[20.6 µM],-10%
COCCN(CCOC)S(=O)(=O)c1ccc(C(=O)Nc2sc3c(c2C(N)=O)CCCCC3)cc1,nt,?,-119*,1%,11,2%
O=C(O)C1Nc2c(C(=O)N3CCOCC3)cccc2C2C=CCC12 (stereo not drawn),23%,25µM*,?,-7%,3,-10%[38.3 µM]
FC(F)(F)c1ccc(/C=N/N2CCN(Cc3ccccc3)CC2)cc1,nt,1%,?,-2%,nt,3%
COC(=O)c1c(NC(C)=O)sc2c1CCCCC2,nt,28µM*,-3,-4%,nt,-1%
COc1ccc(-c2noc(CCC(N)=O)n2)cc1OC,0%,-3%,-113*,2%,2,-6%
O=C(Oc1ccccc1)N1CCC2(CCCN(c3ccc(-c4ccccc4)cc3)C2)CC1,-4%,-8%,nt,-9%,nt,14%
O=C(CCSc1ccccc1)NCC1CCCO1 (stereo not drawn),1%,16µM*,?,2%,7,15%[38.3 µM]
Oc1cccc(/C=N/c2c(-c3ccco3)nc3ccccn23)c1,?,?,-8,-12%,28,13µM*
COc1cc(SC)ccc1C(=O)OCC(=O)NC1CCCCC1,nt,nt,nt,nt,nt,-4%
Cn1cccc1C(C(=O)NC1CCCCC1)N(C(=O)Cc1cccs1)C1CC1 (stereo not drawn),-3%,-5%,17,5%,5,3%[38.3 µM]
COC(=O)n1c(=S)oc2cc(Cl)ccc21,-16%,22µM*,?,-1%,10,18%[38.3 µM]
CC(=O)c1ccc(-n2nnnc2SCC(=O)N2CCc3ccccc3C2)cc1,nt,-14%,-82*,5%,3,-1%
COc1cccc(Oc2cn[nH]c2-c2ccc(OC)cc2O)c1,-2%,-25%,-17,?,1,-1%[38.3 µM]
CCOc1ccccc1N1CSC2=C(C#N)C(c3c(OC)ccc4ccccc34)CC(=O)N2C1 (stereo not drawn),10µM*,7.1µM*,-106*,?,3,15%[38.3 µM]
O=c1c2cnn(-c3ccccc3)c2nc(-c2cccs2)n1-c1ccc(Br)cc1,4%,-5%,-23,8%,0,8%[38.3 µM]
CN(C)C(=O)COc1ccc(Oc2ccccc2)cc1,nt,nt,nt,nt,nt,3%
NS(=O)(=O)c1ccc(CCNC(=O)CSc2cccs2)cc1,nt,nt,nt,nt,nt,4%
O=C(NC12CC3CC(CC(C3)C1)C2)c1cccnc1,-2%,-7%,?,9%,1,0%[38.3 µM]
SMILES,15-hLO-2 inh,HPGD block,PNC assembly inh,ALOX12 inhib,IMPase cell inh,IMPase Li cell
Fc1ccccc1CSc1nc2ncccc2[nH]1,0%[2.29 µM],18µM*,49,6%,-2,19%[38.3 µM]
C=C1OC(CO)(n2cnc3c(N)ncnc32)C(O)C1O (stereo not drawn),12%[0.0915 µM],-8%,nt,-4%[0.00818 µM],nt,-1%
CCCn1c2c(c(O)c(C(=O)NC)c1=O)CCCC2,nt,-17%,196,-8%,4,-1%
Cc1ccsc1CNC12CC3CC(CC(C3)C1)C2,nt,nt,nt,nt,nt,24%
CC1CCc2nn(CC(=O)NCCN3CCOCC3)cc2C1 (stereo not drawn),-3%,-5%,-82*,2%,10,20%[38.3 µM]
S=C(NCc1ccco1)N1CCN(c2ccccc2Cl)CC1,nt,nt,nt,nt,nt,12%
CC(=O)c1ccccc1[N+](=O)[O-],2%,-5%,nt,0%,nt,-13%
CSc1nc(C)cc(Oc2ccccc2)n1,nt,nt,nt,nt,nt,4%
Cc1cccc(C(=O)NCc2nnc3c4ccccc4c(-c4ccccc4)nn23)c1,nt,?,-12,1%,-1,9%
Cn1cnnc1Sc1nc2ccccc2nc1NS(=O)(=O)c1ccccc1,-5%,-18%,?,-2%,?,-19%[38.3 µM]
Cc1ccc(-c2nn(CCC(=O)NCC3CCCO3)c(=O)c3ccccc23)cc1 (stereo not drawn),-9%,-21%,6,-1%,-16,7%[38.3 µM]
O=C(CC(SCCO)c1ccc2c(c1)OCO2)c1cccs1 (stereo not drawn),5%,-13%,-112*,-11%,-3,13%[38.3 µM]
COC(=O)c1ccc2c(c1)NC(=O)CS2,nt,nt,nt,nt,nt,-2%
NC(N)=N/N=C/c1cc([N+](=O)[O-])ccc1O,nt,-13%,-115*,-7%,1,9%
CC(C)CNc1oc(-c2ccco2)nc1C#N,nt,?,-100*,0%,?,-1%
O=C(NC1CCCCC1)C1CCN(C(=O)c2ccc(-c3ccccc3)cc2)CC1,nt,nt,nt,nt,nt,5%
CCCCCn1ccc(=N)cc1,-25%,-1%,-84*,-9%,6,20%[38.3 µM]
Cc1ccc(-c2ccc(CCC(=O)O)o2)cc1,-14%,-19%,-2,1%,2,-10%[38.3 µM]
CCN(CC)S(=O)(=O)c1c(OC)cc(C)c(Cl)c1C,nt,nt,nt,nt,nt,16%
CCc1[nH]c(=O)c(C#N)c2c1CCCC2,6%,?,26,-2%,11,6%[38.3 µM]
C[C@@]1(CO)[C@H](O)CC[C@]2(C)[C@@H]1CC[C@H]1C[C@H]3C[C@]12CC[C@]3(O)COC(=O)CN,-1%[11.4 µM],-8%,nt,2%[11.4 µM],nt,-5%
O=C(c1ccc(-c2ccc([N+](=O)[O-])cc2)o1)N1CCCCC1,nt,7.1µM*,?,-11%,nt,24%
COc1ccccc1-c1nccc(N2CCN(C)CC2)n1,21%,nt,nt,nt,nt,15%
Cn1c(-c2nc(-c3ccccc3)cs2)nc2ccccc21,6%,?,nt,-4%,-5,12%
COc1ccc(CCNc2oc(COc3ccccc3F)nc2C#N)cc1,0%,18µM*,?,-3%,4,18%
CN(C)c1ccc(N2CN=C3SCC(=O)N3C2)cc1,16µM*,-16%,-17,-13%,33,58%[38.3 µM]
CC(=O)N(C(C)=O)c1c(C#N)c(C)n(-c2ccccc2)c1C(=O)c1ccccc1,1%,5%,-93*,-5%,8,16%[38.3 µM]
